PubChem BioAssay (NCATS)
Records with an inconclusive call do not appear. Entries that show only a call come without a potency. A number with no mark means an inactive call. The source made the active and inactive calls. Calls come from the whole dose curve; as a rule, active = well fitted inhibition curve with a large enough effect; inconclusive = small, poorly fitted or top-dose-only effect; inactive = flat fitted curve, though single readings scatter.

Legend:
3D7 = test: qHTS profiling for inhibitors of Plasmodium falciparum proliferation (AID 504749); note: nearly all actives have a fitted effect of over 60% in size; settings: P. falciparum in erythrocytes, SYBR Green DNA, 72 h; series mostly up to 28.7 µM
In short: (§1)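 SYBR Green fluorescence (ex 485 nm, em 535 nm) reports parasite DNA after 72 h compound exposure of infected red cells at 0.3% parasitemia, 2.5% hematocrit; signal normalized to 0.29 uM artemisinin and vehicle wells.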

7G8 = test: as above; settings: P. falciparum in erythrocytes, SYBR Green DNA, 72 h; series mostly up to 28.7 µM
In short: as §1

ATS189 = test: as above; settings: P. falciparum in erythrocytes, SYBR Green DNA, 72 h; series mostly up to 28.7 µM
In short: as §1

ATS95 = test: as above; settings: P. falciparum in erythrocytes, SYBR Green DNA, 72 h; series mostly up to 28.7 µM
In short: as §1

C2A = test: as above; settings: P. falciparum in erythrocytes, SYBR Green DNA, 72 h; series mostly up to 28.7 µM
In short: as §1

CP185 = test: as above; settings: P. falciparum in erythrocytes, SYBR Green DNA, 72 h; series mostly up to 28.7 µM
In short: as §1

AA1029 = test: as above; settings: P. falciparum in erythrocytes, SYBR Green DNA, 72 h; series mostly up to 28.7 µM
In short: as §1

[1] = as above; settings: P. falciparum in erythrocytes, SYBR Green DNA, 72 h, parasite line A; for activity, negative = inhibition: at 28.7 µM (top of the series)
In short: as §1

AS120 = test: as above; settings: P. falciparum in erythrocytes, SYBR Green DNA, 72 h; series mostly up to 28.7 µM
In short: as §1
Potency is the fitted concentration of half-maximal effect.

Cc1cc(CC(=O)O)c(C)n1-c1ccc(Cl)cc1
Potency (3D7): inactive
Potency (7G8): 11.2 µM (active)
Potency (ATS189): inactive
Potency (ATS95): inactive
Potency (C2A): inactive
Potency (CP185): inactive

CC(C)(C)CC(C)(C)c1ccc(O)c(-n2nc3ccccc3n2)c1
Potency (7G8): 5.01 µM (active)
Potency (AA1029): 12.6 µM (active)

CC[N+](C)(CC)CCOC(=O)C(O)(c1ccccc1)C1CCCCC1 (stereo not given)
activity, negative = inhibition [1]: -48%
Potency (AA1029): inactive
Potency (AS120): inactive
Potency (ATS189): inactive
Potency (ATS95): inactive
Potency (C2A): inactive

CC(=O)O[C@]1(C(C)=O)CC[C@H]2[C@@H]3C=C(Cl)C4=CC(=O)CC[C@]4(C)[C@H]3CC[C@@]21C
Potency [1]: 12.6 µM (active)
Potency (7G8): 11.2 µM (active)
Potency (AA1029): 11.2 µM (active)
Potency (AS120): 11.2 µM (active)

Oc1c(Cl)cc(Cl)c(Cl)c1Cc1c(O)c(Cl)cc(Cl)c1Cl
Potency [1]: 11.2 µM (active)
Potency (7G8): 4.47 µM (active)
Potency (AS120): 11.2 µM (active)

CO[C@]12C[C@@H](COC(=O)c3cncc(Br)c3)CN(C)[C@@H]1Cc1cn(C)c3cccc2c13
activity, negative = inhibition [1]: -17.9%
Potency (3D7): inactive
Potency (CP185): inactive

C[N+]1(C)CCC(=C(c2ccccc2)c2ccccc2)CC1
Potency (AA1029): inactive
Potency (AS120): inactive
Potency (ATS189): inactive
Potency (ATS95): inactive
Potency (C2A): inactive
Potency (CP185): inactive
